Laboratory results as given in the supplement of paper PMC6411743.
± gives the standard deviation of the averaged measurements. Of roughly 5,400 targets only a part is listed; those with the largest changes were picked by preference.

Compound: Nc1nc2c(ncn2[C@@H]2O[C@H](COP(=O)(O)OP(=O)(O)OP(=O)(O)O)[C@@H](O)[C@H]2O)c(=O)[nH]1 [guanosine triphosphate]
Experiment: NP40-soluble protein abundance relative to vehicle (solubility fold change) (ratio); higher = more soluble protein in presence of GTP
Summary of the method: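 Each value is a fold change relative to the detergent-processed vehicle, calculated per replicate from vsn-normalised intensities. Jurkat crude lysate received eight concentrations (0.1 to 10 mM) for 10 min at room temperature and 3 min at 37 °C, then was solubilised in 0.8% NP40 with benzonase (60 min, 4 °C). The ultracentrifuged supernatant was TMT-labelled and run by LC-MS/MS in three independent experiments.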

Chain of UniProt Q86SZ2 (Q86SZ2 whole entry): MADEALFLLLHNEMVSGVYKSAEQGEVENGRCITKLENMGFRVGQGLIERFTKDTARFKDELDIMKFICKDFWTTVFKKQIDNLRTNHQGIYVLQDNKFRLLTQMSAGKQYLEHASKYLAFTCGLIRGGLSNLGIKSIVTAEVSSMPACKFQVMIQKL
Chain of UniProt Q8N3C0 (Q8N3C0 whole entry): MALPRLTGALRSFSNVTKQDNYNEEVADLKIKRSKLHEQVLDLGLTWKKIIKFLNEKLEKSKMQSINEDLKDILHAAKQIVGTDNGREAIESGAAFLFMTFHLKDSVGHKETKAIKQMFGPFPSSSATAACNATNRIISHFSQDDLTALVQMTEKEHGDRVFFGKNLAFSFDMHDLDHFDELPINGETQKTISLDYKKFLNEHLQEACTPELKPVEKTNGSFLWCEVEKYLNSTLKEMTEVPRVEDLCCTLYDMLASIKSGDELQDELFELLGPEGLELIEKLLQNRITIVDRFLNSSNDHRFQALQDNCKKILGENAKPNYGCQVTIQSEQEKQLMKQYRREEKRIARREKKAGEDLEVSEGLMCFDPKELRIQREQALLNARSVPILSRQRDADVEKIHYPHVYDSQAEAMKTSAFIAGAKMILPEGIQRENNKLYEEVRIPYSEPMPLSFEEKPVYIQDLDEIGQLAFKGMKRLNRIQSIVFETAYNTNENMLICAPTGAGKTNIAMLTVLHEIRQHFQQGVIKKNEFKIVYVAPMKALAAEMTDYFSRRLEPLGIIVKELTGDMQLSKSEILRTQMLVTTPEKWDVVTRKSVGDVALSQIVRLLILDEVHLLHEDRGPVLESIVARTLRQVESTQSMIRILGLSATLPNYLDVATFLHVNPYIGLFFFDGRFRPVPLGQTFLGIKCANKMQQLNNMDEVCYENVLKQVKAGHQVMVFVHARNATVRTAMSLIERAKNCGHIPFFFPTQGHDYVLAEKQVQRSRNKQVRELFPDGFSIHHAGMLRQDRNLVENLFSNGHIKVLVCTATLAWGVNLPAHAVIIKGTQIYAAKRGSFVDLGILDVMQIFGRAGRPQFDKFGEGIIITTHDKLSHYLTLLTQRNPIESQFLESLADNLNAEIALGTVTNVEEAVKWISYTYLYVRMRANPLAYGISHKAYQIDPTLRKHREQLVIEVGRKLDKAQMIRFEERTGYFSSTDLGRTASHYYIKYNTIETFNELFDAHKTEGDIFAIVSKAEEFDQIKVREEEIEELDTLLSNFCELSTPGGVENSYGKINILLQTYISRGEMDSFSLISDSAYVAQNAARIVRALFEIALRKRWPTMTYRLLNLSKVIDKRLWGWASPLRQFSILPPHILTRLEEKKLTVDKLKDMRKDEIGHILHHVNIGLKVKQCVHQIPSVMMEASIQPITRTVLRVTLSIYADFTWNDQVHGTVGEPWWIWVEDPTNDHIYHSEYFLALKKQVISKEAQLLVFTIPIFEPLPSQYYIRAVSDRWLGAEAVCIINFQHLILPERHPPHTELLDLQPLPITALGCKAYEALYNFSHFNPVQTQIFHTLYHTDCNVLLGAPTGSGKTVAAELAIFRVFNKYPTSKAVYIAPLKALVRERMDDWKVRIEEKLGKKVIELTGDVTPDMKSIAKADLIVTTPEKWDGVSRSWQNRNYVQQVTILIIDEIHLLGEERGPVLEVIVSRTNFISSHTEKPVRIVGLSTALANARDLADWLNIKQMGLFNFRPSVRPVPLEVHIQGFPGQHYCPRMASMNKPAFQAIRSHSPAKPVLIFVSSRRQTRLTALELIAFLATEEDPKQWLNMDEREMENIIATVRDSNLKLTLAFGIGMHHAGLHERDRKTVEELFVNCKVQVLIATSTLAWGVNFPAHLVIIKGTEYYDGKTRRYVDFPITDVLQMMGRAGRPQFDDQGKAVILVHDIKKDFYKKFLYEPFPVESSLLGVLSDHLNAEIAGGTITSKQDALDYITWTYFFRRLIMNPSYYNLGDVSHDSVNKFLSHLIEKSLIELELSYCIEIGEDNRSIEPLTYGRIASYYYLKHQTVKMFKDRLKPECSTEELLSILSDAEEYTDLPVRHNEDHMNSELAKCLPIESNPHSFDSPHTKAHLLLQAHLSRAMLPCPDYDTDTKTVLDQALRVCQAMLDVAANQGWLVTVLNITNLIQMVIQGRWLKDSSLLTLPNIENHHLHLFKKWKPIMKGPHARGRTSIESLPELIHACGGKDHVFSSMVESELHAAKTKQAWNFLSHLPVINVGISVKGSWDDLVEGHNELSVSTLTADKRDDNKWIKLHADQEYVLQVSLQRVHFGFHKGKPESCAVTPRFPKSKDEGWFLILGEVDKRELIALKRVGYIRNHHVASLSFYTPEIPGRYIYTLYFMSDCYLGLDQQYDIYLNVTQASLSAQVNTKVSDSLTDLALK
Chain of UniProt Q13151 (Q13151 whole entry): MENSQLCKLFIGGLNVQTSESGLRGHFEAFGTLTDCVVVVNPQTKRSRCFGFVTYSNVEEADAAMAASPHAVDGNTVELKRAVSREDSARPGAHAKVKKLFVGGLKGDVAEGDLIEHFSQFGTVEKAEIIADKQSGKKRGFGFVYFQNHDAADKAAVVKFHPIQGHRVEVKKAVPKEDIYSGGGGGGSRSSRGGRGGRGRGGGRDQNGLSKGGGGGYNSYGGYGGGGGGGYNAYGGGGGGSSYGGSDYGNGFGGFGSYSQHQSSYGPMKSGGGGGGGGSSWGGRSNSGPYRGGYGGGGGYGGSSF
Chain of UniProt Q13427 (Q13427 whole entry, one chain of several): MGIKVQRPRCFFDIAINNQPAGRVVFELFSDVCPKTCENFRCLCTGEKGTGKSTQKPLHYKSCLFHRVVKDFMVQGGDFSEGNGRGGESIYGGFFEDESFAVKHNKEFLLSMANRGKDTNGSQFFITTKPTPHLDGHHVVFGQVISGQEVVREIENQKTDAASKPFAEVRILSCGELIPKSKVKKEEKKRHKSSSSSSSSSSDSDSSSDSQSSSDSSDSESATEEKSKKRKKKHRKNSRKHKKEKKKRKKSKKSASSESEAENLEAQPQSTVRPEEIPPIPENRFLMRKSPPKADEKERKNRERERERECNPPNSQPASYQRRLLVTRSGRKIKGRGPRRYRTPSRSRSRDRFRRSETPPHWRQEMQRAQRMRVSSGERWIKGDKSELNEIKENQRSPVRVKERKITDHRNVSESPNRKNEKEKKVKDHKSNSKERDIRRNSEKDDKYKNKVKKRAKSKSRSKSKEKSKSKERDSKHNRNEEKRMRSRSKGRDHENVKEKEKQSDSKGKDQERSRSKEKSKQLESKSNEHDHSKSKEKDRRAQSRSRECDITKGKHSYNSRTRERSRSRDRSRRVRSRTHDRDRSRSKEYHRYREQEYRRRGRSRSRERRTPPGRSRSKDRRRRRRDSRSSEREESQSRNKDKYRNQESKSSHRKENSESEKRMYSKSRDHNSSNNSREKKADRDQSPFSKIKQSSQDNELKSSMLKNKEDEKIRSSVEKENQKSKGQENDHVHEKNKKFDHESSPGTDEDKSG
Chain of UniProt Q04656 (Q04656 whole entry): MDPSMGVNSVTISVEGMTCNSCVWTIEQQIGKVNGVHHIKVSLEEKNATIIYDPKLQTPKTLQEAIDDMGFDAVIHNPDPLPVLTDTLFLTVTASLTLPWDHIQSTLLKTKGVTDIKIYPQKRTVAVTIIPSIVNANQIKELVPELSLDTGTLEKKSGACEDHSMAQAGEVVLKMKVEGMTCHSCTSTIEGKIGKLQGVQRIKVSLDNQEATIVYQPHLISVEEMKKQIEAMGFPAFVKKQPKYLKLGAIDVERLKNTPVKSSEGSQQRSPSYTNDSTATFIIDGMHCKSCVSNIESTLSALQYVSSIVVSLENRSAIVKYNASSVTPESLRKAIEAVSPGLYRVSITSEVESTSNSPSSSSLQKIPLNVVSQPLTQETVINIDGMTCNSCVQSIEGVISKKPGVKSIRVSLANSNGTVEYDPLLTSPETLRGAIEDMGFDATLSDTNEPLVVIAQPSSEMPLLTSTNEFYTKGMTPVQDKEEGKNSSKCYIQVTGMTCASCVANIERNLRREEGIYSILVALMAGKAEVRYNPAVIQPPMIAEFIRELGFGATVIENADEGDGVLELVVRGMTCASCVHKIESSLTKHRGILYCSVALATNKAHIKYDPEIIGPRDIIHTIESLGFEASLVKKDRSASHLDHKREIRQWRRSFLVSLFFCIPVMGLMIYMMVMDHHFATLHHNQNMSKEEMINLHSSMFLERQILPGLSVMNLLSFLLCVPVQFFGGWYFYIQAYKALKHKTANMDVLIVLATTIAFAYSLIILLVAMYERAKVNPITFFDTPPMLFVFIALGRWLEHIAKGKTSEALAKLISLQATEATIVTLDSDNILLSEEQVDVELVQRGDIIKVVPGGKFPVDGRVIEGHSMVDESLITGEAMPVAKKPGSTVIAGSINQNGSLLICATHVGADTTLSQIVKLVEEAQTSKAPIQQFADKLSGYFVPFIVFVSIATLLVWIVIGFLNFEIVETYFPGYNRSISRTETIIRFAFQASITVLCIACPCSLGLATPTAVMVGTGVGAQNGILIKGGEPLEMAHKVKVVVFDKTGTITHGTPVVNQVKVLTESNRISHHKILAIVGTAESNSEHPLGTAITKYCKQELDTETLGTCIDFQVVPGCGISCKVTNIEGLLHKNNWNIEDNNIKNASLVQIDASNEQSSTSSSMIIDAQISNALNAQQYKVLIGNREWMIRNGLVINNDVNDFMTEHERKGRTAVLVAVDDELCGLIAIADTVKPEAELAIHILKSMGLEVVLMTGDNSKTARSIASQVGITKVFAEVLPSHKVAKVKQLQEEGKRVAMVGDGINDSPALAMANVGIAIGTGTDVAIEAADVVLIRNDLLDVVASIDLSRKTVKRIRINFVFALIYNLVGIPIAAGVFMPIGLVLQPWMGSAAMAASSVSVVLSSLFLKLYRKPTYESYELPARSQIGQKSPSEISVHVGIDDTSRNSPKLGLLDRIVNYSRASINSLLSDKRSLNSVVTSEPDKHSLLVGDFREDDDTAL
Chain of UniProt Q86V88 (Q86V88 whole entry): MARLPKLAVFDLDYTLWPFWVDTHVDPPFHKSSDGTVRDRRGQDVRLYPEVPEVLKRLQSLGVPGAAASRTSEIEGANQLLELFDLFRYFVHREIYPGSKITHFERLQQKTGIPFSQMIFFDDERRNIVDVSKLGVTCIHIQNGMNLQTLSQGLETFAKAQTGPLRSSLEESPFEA

Target	NP40-soluble protein abundance (concentration: 0.1mM)	NP40-soluble protein abundance (concentration: 0.5mM)	NP40-soluble protein abundance (concentration: 1mM)	NP40-soluble protein abundance (concentration: 2mM)	NP40-soluble protein abundance (concentration: 4mM)	NP40-soluble protein abundance (concentration: 6mM)	NP40-soluble protein abundance (concentration: 8mM)	NP40-soluble protein abundance (concentration: 10mM)
UniProt Q86V88|Q86V88-2	0.975 ± 0.052	0.901 ± 0.079	0.953 ± 0.11	0.872 ± 0.064	0.869 ± 0.048	0.839 ± 0.089	0.858 ± 0.058	0.88 ± 0.078
UniProt Q8N2K0|Q8N2K0-2	1.09 ± 0.011	1.04 ± 0.051	1.01 ± 0.017	1.017 ± 0.0025	1.03 ± 0.015	1.01 ± 0.023	0.997 ± 0.031	0.976 ± 0.034
THOC2 (UniProt Q8NI27)	1.14 ± 0.054	1.33 ± 0.14	1.39 ± 0.15	1.72 ± 0.29	2.05 ± 0.4	2.18 ± 0.51	2.23 ± 0.54	2.16 ± 0.48
UniProt Q8NCW5	0.907 ± 0.084	0.869 ± 0.041	0.991 ± 0.083	0.986 ± 0.055	0.967 ± 0.085	0.932 ± 0.08	0.895 ± 0.11	0.969 ± 0.1
UniProt Q04656|Q04656-2|Q04656-3|Q04656-5	1.01 ± 0.13	1.01 ± 0.059	0.971 ± 0.096	1.01 ± 0.079	0.951 ± 0.052	1.02 ± 0.015	0.972 ± 0.11	0.924 ± 0.087
P62158 (UniProt P0DP23)	0.715 ± 0.11	0.763 ± 0.14	0.991 ± 0.17	1.12 ± 0.19	1.09 ± 0.21	1.15 ± 0.24	0.939 ± 0.14	1.14 ± 0.11
UniProt Q6KCM7|Q6KCM7-2|Q6KCM7-3|Q6KCM7-4|Q6KCM7-5|Q6KCM7-6	1.12 ± 0.041	1.08 ± 0.034	1.06 ± 0.058	1.04 ± 0.016	1.04 ± 0.066	1.019 ± 0.0034	0.982 ± 0.061	0.989 ± 0.098
TBL3 (UniProt Q12788)	1.18 ± 0.1	1.16 ± 0.14	1.11 ± 0.058	1.36 ± 0.15	1.59 ± 0.19	1.65 ± 0.17	1.72 ± 0.21	1.7 ± 0.26
UniProt Q8TDZ2|Q8TDZ2-4	1.01 ± 0.056	0.965 ± 0.069	0.946 ± 0.021	0.9475 ± 0.0091	0.9237 ± 0.0088	0.899 ± 0.019	0.921 ± 0.016	0.879 ± 0.058
PPP1CA (UniProt P62136)	0.894 ± 0.12	0.92 ± 0.12	0.861 ± 0.081	0.834 ± 0.072	0.855 ± 0.083	0.853 ± 0.056	0.837 ± 0.098	0.828 ± 0.092
UniProt Q14156|Q14156-3	1.13 ± 0.049	1.105 ± 0.011	1.09 ± 0.11	1.1 ± 0.021	1.21 ± 0.11	1.1 ± 0.16	1.0338 ± 0.00078	1.01 ± 0.013
GALNT2 (UniProt Q10471)	1.02 ± 0.025	0.97 ± 0.021	0.9568 ± 0.0034	0.917 ± 0.014	0.928 ± 0.022	0.901 ± 0.012	0.927 ± 0.046	0.861 ± 0.052
UniProt Q5K651|C9JKF1	1.04 ± 0.017	1.07 ± 0.021	0.998 ± 0.025	1.01 ± 0.062	0.968 ± 0.083	0.959 ± 0.047	0.985 ± 0.045	0.949 ± 0.088
UniProt P55884|P55884-2	1.02 ± 0.042	1.07 ± 0.056	1.03 ± 0.068	1.14 ± 0.18	1.29 ± 0.26	1.46 ± 0.33	1.55 ± 0.34	1.75 ± 0.36
UniProt Q10567|Q10567-2|Q10567-3	0.918 ± 0.056	0.927 ± 0.032	0.956 ± 0.054	0.943 ± 0.044	0.954 ± 0.04	0.919 ± 0.051	0.921 ± 0.05	0.924 ± 0.054
RDH11 (UniProt Q8TC12)	1 ± 0.014	0.985 ± 0.024	0.911 ± 0.034	0.895 ± 0.051	0.867 ± 0.048	0.88 ± 0.015	0.824 ± 0.084	0.782 ± 0.082
TRAPPC6B (UniProt Q86SZ2)	1.06 ± 0.015	0.988 ± 0.077	0.954 ± 0.058	0.997 ± 0.092	0.999 ± 0.049	0.963 ± 0.088	0.885 ± 0.017	0.958 ± 0.065
ANKRD11 (UniProt Q6UB99)	1.01 ± 0.024	1.01 ± 0.092	1.1 ± 0.027	1.1 ± 0.06	1.1 ± 0.041	1.08 ± 0.042	1.18 ± 0.073	1.17 ± 0.073
CCDC25 (UniProt Q86WR0)	0.954 ± 0.079	0.939 ± 0.057	0.892 ± 0.051	0.842 ± 0.071	0.855 ± 0.1	0.842 ± 0.084	0.876 ± 0.059	0.863 ± 0.068
UniProt Q14444|Q14444-2	0.95 ± 0.057	0.994 ± 0.098	1.06 ± 0.07	1.01 ± 0.14	1.02 ± 0.088	1.11 ± 0.1	1.16 ± 0.057	1.13 ± 0.11
HNRNPA0 (UniProt Q13151)	0.975 ± 0.038	1 ± 0.024	1 ± 0.038	0.989 ± 0.05	0.967 ± 0.035	1 ± 0.046	1.01 ± 0.052	0.986 ± 0.058
UniProt Q13427|E9PG73	0.978 ± 0.092	1.11 ± 0.12	1.18 ± 0.13	1.16 ± 0.098	1.09 ± 0.13	1.12 ± 0.12	1.21 ± 0.18	1.2 ± 0.2
UniProt P84090	1.06 ± 0.1	1.02 ± 0.06	1.26 ± 0.18	1.34 ± 0.11	1.42 ± 0.16	1.54 ± 0.1	1.65 ± 0.14	1.95 ± 0.38
CHMP7 (UniProt Q8WUX9)	0.945 ± 0.058	0.935 ± 0.087	0.973 ± 0.085	0.92 ± 0.11	0.884 ± 0.074	0.9 ± 0.045	0.912 ± 0.1	0.889 ± 0.084
SLC44A1 (UniProt Q8WWI5)	0.943 ± 0.066	0.931 ± 0.078	0.926 ± 0.061	0.894 ± 0.093	0.934 ± 0.07	0.879 ± 0.1	0.899 ± 0.1	0.938 ± 0.08
YRDC (UniProt Q86U90)	0.989 ± 0.041	0.952 ± 0.022	0.949 ± 0.027	0.943 ± 0.015	0.946 ± 0.041	0.899 ± 0.026	0.871 ± 0.07	0.916 ± 0.055
UniProt Q6WKZ4|Q6WKZ4-3	1.02 ± 0.049	0.951 ± 0.044	0.946 ± 0.05	0.921 ± 0.056	0.933 ± 0.058	0.901 ± 0.022	0.943 ± 0.057	0.89 ± 0.038
HNRNPA1L2 (UniProt Q32P51)	1.34 ± 0.52	1.32 ± 0.58	1.8 ± 0.79	1.49 ± 0.44	1.47 ± 0.51	1.67 ± 0.65	1.92 ± 0.8	1.58 ± 0.35
ASCC3 (UniProt Q8N3C0)	1 ± 0.066	1.09 ± 0.026	1.06 ± 0.032	1.16 ± 0.091	1.32 ± 0.17	1.38 ± 0.22	1.53 ± 0.26	1.73 ± 0.27
